Source: PubChem
HT1080 IDH1KD tx – toxicity to HT-1080 IDH1 knockdown cells (counter line). actives 2% (n = 360,000). HT-1080 IDH1 knockdown viability, ATP luminescence, 48 h. Potency, µM (top dose mostly 46.1 µM), actives largely listed as cytotoxic. AID 686971
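Knockdown cells (IDH1KD HT-1080) received compounds 2 h after plating at 750 cells/well and were kept 48 h at 37 °C in 5% FBS RPMI. A CellTiter-Glo luminescence read gave % activity for curve fitting.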
KB-V1 cytotox – KB-V1 MDR subline cytotoxicity | Potency, µM (highest dose often 46.1 µM), hits mostly cytotoxic | AID 1347076 | actives 3.4% (n = 400,000) | KB-V1 MDR cells viability, CellTiter-Glo, 72 h; also: nearly all actives have a fitted effect of over 60% in size
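KB-V1, DMEM (no phenol red) + 10% FBS; cpd pin-transferred, titration series; 72 h, 37 degrees C; CellTiter-Glo, luminescence. Data normalized, curve-fit.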
KB-3-1 tox – kills parental KB-3-1 adenocarcinoma cells; KB-3-1 viability, CellTiter-Glo ATP luminescence, 72 h; Potency, µM (highest dose often 46.1 µM), usual class: cytotoxic; actives 1.4% (n = 400,000); AID 1347075; also: nearly all actives have a fitted effect of over 60% in size
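Using CellTiter-Glo luminescence, growth of non-resistant KB-3-1 adenocarcinoma cells is assessed 72 h after pin-tool compound addition at 37 °C. Normalized responses across the concentration series yield fitted curves.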
HT1080NT lethal – kills 2HG-producing HT-1080-NT fibrosarcoma cells; HT-1080-NT fibrosarcoma viability, CellTiter-Glo ATP luminescence, 48 h; Potency, µM (doses to about 46.1 µM), usual class: cytotoxic; actives 1.6% (n = 360,000);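 also: NT is the 2HG producing partner of a matched IDH1 knockdown line; nearly all actives have a fitted effect of over 55% in size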
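Fibrosarcoma NT cells, 750 per well in 5% FBS RPMI, were exposed to compound for 48 hours. Viability: CellTiter-Glo luminescence.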
IL-1B inflam inh – inflammasome signaling inhibition, IL-1 beta readout; actives 4.7% (n = 360,000); activity change, % at 57.5 µM; THP-1 LPS/ATP IL-1B secretion, AlphaLISA, 16 h; hits give low values; AID 743279; in the data active = activity change below about -50%; inconclusive = mostly about -30% to -49%
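THP-1 cells pretreated 1 hr with compounds (up to 57.5 uM final), then stimulated with LPS (250 ng/mL final) plus ATP (1.25 mM final); secreted IL-1B measured by AlphaLISA after 16 hr, decreased signal indicating inhibition.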
Each line names hits and unclear results; the compound was inactive in the other large screens. Hits are enriched below; roughly 8.8% of the tested compounds scored in any of these assays. Unless noted, calls follow the shape of the dose curve; as a rule, active = well fitted curve in the direction sought with a large enough effect; inconclusive = small, poorly fitted or top-dose-only effect, or another doubt; inactive = no such curve, though single readings can be large; an effect the other way counts as inactive or inconclusive.

Cc1cc2c(c(=O)o1)C(C(C)C)C(C#N)=C(N)O2 (stereo unspecified)	none
O=C(Nn1c(SCc2ccc(F)cc2)nc2ccsc2c1=O)c1ccccc1	KB-V1 cytotox 4.1µM
CCOC(=O)c1c(-n2c(C)cc(C=O)c2C)sc2c1CCCC2	HT1080 IDH1KD tx inconclusive, KB-V1 cytotox inconclusive, IL-1B inflam inh -56
CSCCC(NC(=O)c1ccco1)C(=O)N1CC=C(c2ccccc2)CC1 (stereo unspecified)	none
CCOC(=O)N1CCN(Cc2nc(N)nc(Nc3ccc(OC)cc3)n2)CC1	HT1080 IDH1KD tx inconclusive
CCCN(Cc1cccs1)C(=O)Nc1ccc(Br)c(C)c1	none (no result: HT1080 IDH1KD tx, HT1080NT lethal, IL-1B inflam inh)
CCOc1ccccc1CN1CCN(CC2CC2)CC1CCO (stereo unspecified)	none
COc1ccc(N2CCN(S(=O)(=O)c3csc(C(N)=O)c3)CC2)cc1	none (no result: HT1080 IDH1KD tx, HT1080NT lethal, IL-1B inflam inh)
CC(C)(C#CCN1CCCCC1)OCCOC(c1ccccc1)c1ccccc1	HT1080 IDH1KD tx inconclusive, KB-V1 cytotox inconclusive, KB-3-1 tox inconclusive, HT1080NT lethal inconclusive, IL-1B inflam inh -61
COC(=O)c1cccc(NC(=O)/C=C/c2cccc([N+](=O)[O-])c2)c1	HT1080 IDH1KD tx inconclusive
Oc1ccc(Cl)cc1-c1cc(-c2ccccc2Cl)[nH]n1	KB-V1 cytotox inconclusive, KB-3-1 tox inconclusive
CCCCn1c(=O)[nH]c(=O)c2c1nc(Cn1ncc(Cl)c(Cl)c1=O)n2CCC	HT1080 IDH1KD tx 11.6µM, KB-3-1 tox 2.91µM, HT1080NT lethal 8.2µM, IL-1B inflam inh -104.0
Cc1nc(C)n(CC(O)COc2ccc3ccccc3c2)n1 (stereo unspecified)	KB-V1 cytotox 20.6µM
O=C(Cc1ccc(F)cc1)N1CCN=C1SCc1ccc([N+](=O)[O-])cc1	KB-V1 cytotox inconclusive, IL-1B inflam inh -64
COc1ccc(C(C(=O)NC2CCCCC2)N(C(=O)CCl)c2ccc(C)cc2)cc1 (stereo unspecified)	HT1080 IDH1KD tx 1.2µM, KB-V1 cytotox inconclusive, KB-3-1 tox inconclusive, HT1080NT lethal 0.82µM, IL-1B inflam inh -106
O=[N+]([O-])c1cccnc1Oc1ccc(OCc2ccccc2)cc1	KB-3-1 tox inconclusive, IL-1B inflam inh inconclusive
CC(=O)Nc1cccc(-c2csc(C(C)(NC(C)=O)c3ccccc3)n2)c1 (stereo unspecified)	none
CS(=O)(=O)N1CCC(Oc2ccccc2C(=O)NCCCc2cccnc2)CC1	KB-V1 cytotox inconclusive
O=C(NCc1cccc(F)c1)C1=Cc2cc(Br)ccc2OC1	none (no result: HT1080 IDH1KD tx, HT1080NT lethal, IL-1B inflam inh)
O=C(Nc1ccc(F)c(Cl)c1)C1Cc2c(-c3ccccc3Oc3ccccc3)ccnc2O1 (stereo unspecified)	HT1080NT lethal 13µM, IL-1B inflam inh inconclusive
Cc1sc2ncnc(SCC(=O)c3ccc4c(c3)OCCO4)c2c1-c1ccccc1	KB-V1 cytotox 16µM
CC1CCN(CCOCCOc2ccccc2-c2ccccc2)CC1	HT1080 IDH1KD tx inconclusive, KB-V1 cytotox 11.6µM, IL-1B inflam inh inconclusive
CCN(CC)CCCN(C(=O)c1ccco1)c1nc(-c2ccc(C)cc2)cs1	HT1080 IDH1KD tx inconclusive, HT1080NT lethal inconclusive, IL-1B inflam inh -85
CC1(C)SC(=S)N(/N=C/c2ccccc2O)C1N(O)C(=O)Nc1ccccc1 (stereo unspecified)	HT1080 IDH1KD tx inconclusive, HT1080NT lethal 18.4µM, IL-1B inflam inh inconclusive
O=C(c1cc2ccccc2[nH]1)c1cc2cc(O)ccc2[nH]1	none (no result: HT1080 IDH1KD tx, HT1080NT lethal, IL-1B inflam inh)
COc1cc(C(=O)NCC2CCCO2)ccc1OCc1ccc(Cl)cc1Cl (stereo unspecified)	KB-V1 cytotox inconclusive, IL-1B inflam inh -86.0
CCN1CCC(NCCc2ccc(F)cc2)CC1	IL-1B inflam inh -54
CCOc1ccc(CC(=O)N2CCN=C2SCc2ccc([N+](=O)[O-])cc2)cc1	KB-V1 cytotox inconclusive, IL-1B inflam inh -97
O=C(Nc1ccccc1C(=O)NCC1CCCO1)c1ccc(Cl)cc1Cl (stereo unspecified)	KB-V1 cytotox 6.51µM
Cc1ccc(O)c(-c2cc(-c3ccccc3[N+](=O)[O-])[nH]n2)c1	IL-1B inflam inh -86.7
Cc1oc(-c2ccccc2Cl)nc1CN1CCCN(C(=O)c2ccco2)CC1	none
Cn1cccc1-c1cc(C(=O)N/N=C/C=C/c2ccccc2)[nH]n1	IL-1B inflam inh -91
COc1cccc(OC)c1C(=O)Nc1ccc2c(c1)OCCO2	none
CC(=O)C1=CCC(c2ccccc2)N(Cc2ccccc2)C1 (stereo unspecified)	HT1080 IDH1KD tx inconclusive, KB-V1 cytotox inconclusive, KB-3-1 tox inconclusive, HT1080NT lethal inconclusive, IL-1B inflam inh -111.7
CC(C)(C)NC(=O)/C(=C/c1ccco1)c1ccccc1	none
COc1ccc(C(=O)c2ccc(Cl)c([N+](=O)[O-])c2)cc1	HT1080 IDH1KD tx 5.8µM, KB-V1 cytotox inconclusive, KB-3-1 tox 1.2µM, HT1080NT lethal inconclusive, IL-1B inflam inh -101
COc1ccc(-c2cc(-c3cc(C)ccc3O)[nH]n2)cc1	HT1080 IDH1KD tx inconclusive, KB-V1 cytotox inconclusive, KB-3-1 tox inconclusive, HT1080NT lethal 3.66µM, IL-1B inflam inh inconclusive
Cc1ccc(NC(=S)N2CCN(S(=O)(=O)c3ccc(F)cc3)CC2)cc1	none
CC1(C)Oc2ccc3ccc(=O)oc3c2/C(=C/Nc2ccccc2)C1=O	KB-V1 cytotox inconclusive, IL-1B inflam inh -59
O=C1C=C(NCc2ccc3c(c2)OCO3)CC(c2ccccc2)C1 (stereo unspecified)	HT1080 IDH1KD tx inconclusive, KB-V1 cytotox inconclusive
O=C(Cc1cccs1)NCCS(=O)(=O)N1CCN(c2ccccc2F)CC1	HT1080 IDH1KD tx inconclusive, KB-V1 cytotox inconclusive, KB-3-1 tox 12µM, HT1080NT lethal inconclusive
O=C1NCCN(Cc2ccc(F)cc2)C1=O	none (no result: HT1080 IDH1KD tx, HT1080NT lethal, IL-1B inflam inh)
Cc1ccc(N=Nc2c(N)[nH]n3c(=O)cc(C)nc23)cc1	KB-V1 cytotox 23µM, KB-3-1 tox 18µM
O=C(Nc1ccccn1)c1cccc(S(=O)(=O)N2CCc3ccccc3C2)c1	IL-1B inflam inh -55.6
Cc1cc(Cl)ccc1OCC(=O)Nc1ccccc1N1CCOCC1	KB-V1 cytotox 15µM, KB-3-1 tox inconclusive
COc1ccc(C2(C)CC(C)(C)Nc3ccccc32)cc1 (stereo unspecified)	none
CC(C)C(c1nnnn1Cc1ccccc1)N(CCCO)Cc1cc2cc3c(cc2[nH]c1=O)OCO3 (stereo unspecified)	IL-1B inflam inh -60
